Source: PubChem BioAssay
In the library only some 5.3% were active in any assay of this set; here they are far more common.
Six1-Eya2 blk: blocks human Six1 binding to Eya2 | actives 0.56% (n = 360,000) | AlphaScreen GST-Six1/His-Eya2 binding, biochemical; stronger effect = lower value | AID 651725 | activity change, % (no concentration beside the values); in the data active means activity change below about -65%; inconclusive means mostly about -30% to -63%; further: on the % scale 0 is the no-effect control and ±100 the full control effect
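Compounds are tested against tagged Six1 and Eya2 proteins bridged by glutathione donor and nickel acceptor beads; after a one-hour incubation at 37 °C without light, AlphaScreen emission is recorded.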
HP1b chromo inh: inhibitors of HP1-beta chromodomain binding to methylated histone tails; P83916; AlphaScreen HP1-beta / biotin-H3K9me3 peptide binding; Potency, µM (series often up to 114 µM), inactives show at the highest dose activity change, negative = inhibition, usual class: inhibitors; actives 0.56% (n = 390,000); AID 540317; further: potency means the concentration at half of the fitted maximal effect; nearly all actives have a fitted effect of over 70% in size
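Compound inhibition of the preformed complex between 50 nM HP1-beta and 50 nM biotinylated H3K9me3 peptide was read by AlphaScreen. Buffer was PBS pH 7.4 with 0.01% Tween-20. Incubations ran 30 min at room temperature, with 10 ug/mL donor/acceptor beads.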
BAZ2B inh: blocks human BAZ2B | Q9UIF8 | AlphaScreen BAZ2B-H3K14Ac peptide displacement | Potency, µM (series often up to 114 µM), for the others: at the top dose activity change, negative = inhibition, actives largely listed as inhibitors | actives 4.4% (n = 360,000); further: potency means the concentration at half of the fitted maximal effect; on the % scale 0 is the no-effect control and ±100 the full control effect; nearly all actives have a fitted effect of over 60% in size
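AlphaScreen displacement of biotin-H3(5-23)K14Ac peptide (50 nM final) from BAZ2B (50 nM final) in PBS pH 7.4, 0.01% Tween-20; complex preformed 30 min RT, then compounds (top 110 uM) 30 min RT, beads 20 min dark.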
CtBP-E1A blk: CtBP/E1A binding inhibition | AlphaScreen GST-E1A/His-CtBP binding, 1536-well; stronger effect = lower value | activity change, % (concentration not given with the values) | actives 0.49% (n = 340,000) | AID 651724; in the data active means activity change below about -65%; inconclusive means mostly about -30% to -63%; further: on the % scale 0 is the no-effect control and ±100 the full control effect
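AlphaScreen with 125 nM GST-E1A and 125 nM His-CtBP (5X stocks) in Tris pH 8.0, 300 mM NaCl, BSA, Tween 20, TCEP. Compounds preincubated 2 h at 37 deg C, then glutathione donor/nickel acceptor beads added for 1 h at 37 deg C in dark.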
TDP1 inh: inhibitors of human tyrosyl-DNA phosphodiesterase TDP1; Potency, µM (doses to about 130 µM), without a hit: at the highest dose activity change, negative = inhibition, actives largely listed as inhibitors; recombinant TDP1, AlphaScreen DNA substrate cleavage; Q9NUW8; actives 0.28% (n = 350,000); AID 485290; further: potency means the concentration at half of the fitted maximal effect; on the % scale 0 is the no-effect control and ±100 the full control effect; nearly all actives have a fitted effect of over 40% in size
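Recombinant E. coli-expressed Tdp1 (1 nM) preincubated with compound 15 min at RT, then 5'-biotin/3'-phosphotyrosine-FITC DNA substrate (15 nM) added for 5 min. AlphaScreen beads (10 ug/ml) added, 10 min RT; tyrosine-FITC cleavage read as signal loss.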
JMJD2A Tudor: JMJD2A Tudor domain (human) inhibition. Potency, µM (series often up to 114 µM), without a hit: at the top dose activity change, negative = inhibition, hits mostly inhibitors. AlphaScreen JMJD2A-Tudor / H3K4me3 peptide binding. actives 4.4% (n = 390,000). AID 504339. O75164; further: potency means the concentration at half of the fitted maximal effect; on the % scale 0 is the no-effect control and ±100 the full control effect; nearly all actives have a fitted effect of over 50% in size
An asterisk follows results filed as active; ? = inconclusive; nt = not tested or not shown; [ ] = remark or other dose. Unless noted, the call rests on the fitted dose curve; in most records, active means well fitted inhibition curve with a large enough effect; inconclusive means small, poorly fitted or top-dose-only effect; inactive means no such curve, though single readings can be large or run the other way.

SMILES | Six1-Eya2 blk | HP1b chromo inh | BAZ2B inh | CtBP-E1A blk | TDP1 inh | JMJD2A Tudor
CCOc1ccc(NC2c3ccccc3C(=O)N2Cc2ccco2)cc1 (stereo not drawn) | -2 | ? | 50µM* | -24 | 3% | 45µM*
CCOc1ccc(NC(=O)NCCCN2CCN(c3ccc(OC)cc3)CC2)cc1 | nt | -4% | -37% | nt | 2% | ?
Cc1cc(O)c(N=Cc2cc3c(cc2[N+](=O)[O-])OCO3)cc1C | -12 | -39% | nt | -12 | nt | 3.5µM*
O=C(Nc1cc(Br)c(O)c(Br)c1)c1cccc(NC(=O)c2ccco2)c1 | -23 | 9% | 50µM* | ? | nt | -29%
COc1ccc(CCNC(=O)C(=O)Nc2nccs2)cc1OC | -1 | 26% | -1% | 2 | 9% | 79µM*
CCCCCCCC(=O)NNC(=O)c1ccc([N+](=O)[O-])cc1 | 3 | 6% | -28%[57.1 µM] | 2 | 5% | -15%
Cc1ccc(C(=O)N/N=C/c2cccc(OC(=O)/C=C/c3ccco3)c2)cn1 | -10 | ? | 50µM* | nt | nt | -4%[11.4 µM]
CC(C)CC(N)c1csc(Nc2cnccn2)n1 (stereo not drawn) | ? | nt | nt | -75* | nt | nt
COc1cccc(CNC(=O)c2nnc(Cc3ccc(Cl)cc3)o2)c1 | nt | 26% | 3% | nt | 2% | -13%
CC1Cc2cc(/C(O)=C3/C(=O)C(=O)N(CCCn4ccnc4)C3c3cccnc3)ccc2O1 (stereo not drawn) | -1 | 8% | ? | 2 | 2% | 14µM*
Cc1cc2nc(C)n(CCCNC(=O)Nc3cccc4ccccc34)c2cc1C | 1 | 4% | -11% | -1 | ? | 50µM*
CC(C(=O)NC1CCCC1)N(C(=O)c1ccc(-c2ccccc2)[nH]1)c1ccccc1F (stereo not drawn) | -22 | -33% | ? | -24 | 7% | 22µM*
COC(=O)/C=C1\N/C(=N/c2nc(C)c3cc(OC)ccc3n2)NC1=O | -14 | 29% | 5% | -5 | nt | -16%
O=C(O)c1cccc(NS(=O)(=O)/C=C/c2ccccc2)c1 | -3 | 72% | 5% | 7 | -4% | -9%
CCOC(=O)c1cc(-c2ccc(OC)cc2)n(CCC(=O)Nc2ccc(OC)cc2OC)c1C | nt | -12% | -33% | nt | 8% | ?
CSc1ccccc1OCc1cc(C(=O)N(C)Cc2nonc2C)no1 | 13 | 23% | -1% | 5 | 2%[56.1 µM] | -5%
CC(=O)c1ccc(-c2csc3ncnc(Sc4nnnn4C)c23)cc1 | nt | nt | nt | nt | nt | -20%
CCOC(=O)c1c(C)[nH]c(C)c1S(=O)(=O)NCC(=O)N(C)c1ccc(C)c(C)c1 | nt | 9% | 1% | nt | 0% | -2%
Cc1cc(NC(=O)CSc2sc3c(O)cc(=O)[nH]c3c2C#N)ccc1Br | -10 | 7% | 79µM* | -1 | 0% | -19%
Cc1ccc(CNC(=O)C(=O)NCC(c2ccco2)S(=O)(=O)c2ccc(C)cc2)cc1 (stereo not drawn) | nt | 34% | -1% | nt | 8% | -20%
O=C(NCCc1nc2ccccc2n1CCO)C1CCCCC1 | nt | nt | nt | nt | nt | -11%
Cc1nn(C2CCS(=O)(=O)C2)c(C)c1C=O (stereo not drawn) | 17 | -13% | 9% | 11 | 6% | 13µM*
CC1=NN(c2ccc(C)cc2)C(=O)/C1=C\C=C\c1ccccc1 | 7 | 5.6µM* | 2.5µM* | 0 | 1% | 4.5µM*
COC(=O)[C@H](COC(C)(C)C)NC(=O)O[C@@H]1C(=O)c2ccc(OC)cc2O[C@H]1c1ccc2c(c1)OCO2 | nt | nt | nt | nt | 4% | nt
Cc1cc(C)cc(NC(=O)CCc2nc3sc4c(c3c(=O)[nH]2)CCCC4)c1 | -13 | 18% | -38% | 4 | nt | -27%
SMILES | Six1-Eya2 blk | HP1b chromo inh | BAZ2B inh | CtBP-E1A blk | TDP1 inh | JMJD2A Tudor
CS(=O)(=O)N1CCN(Cc2ccc(C(F)(F)F)cc2)CC1 | 5 | ? | ? | -1 | -4% | 1.6µM*
Cc1cc(=O)n(CNC(=O)c2ccccc2)c(=S)[nH]1 | -4 | 10% | 2% | -3 | 4% | 56µM*
O=C(c1ccc([N+](=O)[O-])cc1)N1CCSC1c1ccccc1 (stereo not drawn) | -11 | -2% | -6% | -4 | 3% | -17%
COc1cc(Cl)c(C)cc1NC(=O)CSc1cc(-c2ccccc2)nc(C)n1 | nt | 73% | 17% | nt | -2% | 17%
O=C(NNC1=NCCCCC1)c1ccccc1 | 3 | -22% | -8% | 13 | 0% | 3.2µM*
O=C(CN1CCCC1)N1c2ccccc2Sc2ccc(C(F)(F)F)cc21 | -3 | 17% | 4% | -1 | 10% | -24%
O=c1[nH]c(/C=C/c2ccccc2)c([N+](=O)[O-])c(=O)[nH]1 | ? | 20% | -4% | 1 | 6% | -14%
COc1ccc2c(C)cc3n[nH]c(=S)n3c2c1 | -16 | ? | ? | nt | 8% | 0.71µM*
CCOC(=O)CSc1nc2ccc(NC(=O)COc3ccccc3C)cc2s1 | nt | 58% | -1% | nt | 5% | -2%
Clc1ccc(C(CCN2CCCC2)Cc2ccccc2)cc1 (stereo not drawn) | 2 | ? | 50µM* | 0 | nt | 4µM*
COc1ccccc1NCc1cccn1-c1nnc(N2CCCCCC2)s1 | nt | -13% | -2%[57.1 µM] | nt | 8% | 45µM*
Cc1cccc(C(=O)Nc2nnc(-c3ccco3)o2)c1 | ? | 35% | 45µM* | ? | 2% | ?
Cc1c(C)n(Cc2ccccc2)c2ccc(C(=O)O)cc12 | -13 | -26% | nt | -12 | nt | -19%
CCCCn1c(-c2csc(CC)c2)n[nH]c1=S | 2 | -19% | -36% | 0 | 5% | 40µM*
CCOC(=O)c1c(C)[nH]c(C)c1C(=O)COC(=O)c1ccc(Cl)c(S(=O)(=O)NCc2ccccc2)c1 | -14 | -36% | ? | -9 | 9% | 56µM*
CSc1ccc(CN2CCCCCC2)cc1 | -12 | ? | -12% | 1 | nt | 5µM*
CC(=O)c1ccc(NC(=O)Nc2sc(NS(=O)(=O)c3ccccc3)nc2C)cc1 | -5 | 27% | ? | -15 | 6% | -8%
Cc1ccccc1NC(=O)CN1C(=O)S/C(=C\c2ccc(-c3cc(C(=O)O)ccc3C)o2)C1=O | -5 | 40µM* | 14µM* | -14 | nt | 22µM*
O=C1NC(=S)S/C1=C\C=C\c1ccc([N+](=O)[O-])o1 | ? | ? | 11µM* | ? | nt | 16µM*
COc1cccc([C@@H]2Oc3ccc(OC)cc3C[C@H]2OC(=O)Nc2ccc(OC(F)F)cc2)c1 | nt | nt | nt | nt | -3% | nt
Cc1cccc(C[C@H](C(=O)O)N2C(=O)c3ccc(C(=O)O)cc3C2=O)c1 | nt | nt | 1% | nt | 3% | ?
